The panel holds about 83,000 compounds, 20% with a hit somewhere; the sample as a whole holds those more often.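 In brief: 96-well plates, 48 h treatment, single concentration, percent growth endpoint.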 The source made the active and inactive calls. Rule for the calls: active = growth percent below 10; inactive = the rest.
Each compound was assayed on CCRF-CEM leukemia (assay: NCI-60 one-dose screen, 48 h (100 = growth as untreated, 0 = no growth, -100 = all killed)). Conditions: 10 µM unless noted.

Structure (SMILES)	growth
CCCCCCC1N=C(N)N=C(N)N1c1cccc(Cl)c1 (stereo unspecified)	28.7% (inactive)
O=C(O)c1cc2c(s1)C(=O)c1sccc1C2=O	42.5% (inactive)
N#CCc1cccc2ccccc12	91.9% (inactive)
COC(=O)C(=[N+]=[N-])C(=O)c1ccc([N+](=O)[O-])o1	83.9% (inactive)
O=C(Nc1cccc(C(F)(F)F)c1)Oc1ccc(Cl)c2cccnc12	-15.3% (active)
CCOc1ccc(C(CN2CCOCC2)C(C)=O)cc1OC (stereo unspecified)	52.7% (inactive)
COc1ccc2c(c1)c(CC(=O)O)c(C)n2C(=O)c1ccc(Cl)cc1	89.7% (inactive)
CC(C)N=C(N)/N=C(\N)Nc1ccc2ccc3ccccc3c2c1	12.3% (inactive)
CCc1cnc2ccccc2c1/C=C/c1ccc(N(C)C)cc1	32.9% (inactive)
NC(=S)N/N=C\c1nccc2c(C(F)(F)F)cccc12	-9.85% (active)
CCC(=O)c1cc([N+](=O)[O-])c(Br)s1	1.7% (active)
O=C1/C(=C/c2ccccc2)CCC/C1=C\c1ccccc1	76.3% (inactive)
COc1cc(NCc2ccc3nc(N)nc(N)c3c2C)cc(OC)c1OC (tested in a mixture with another compound)	19.9% (inactive)
CCOc1cc(F)c([N+](=O)[O-])cc1[N+](=O)[O-]	9.98% (active)
CC/C(=C(/CC)c1ccc(O)cc1)c1ccc(O)cc1	48.8% (inactive)
CC(C)c1ccc(C(=O)OC2CCCC2)cc1	89.8% (inactive)
O=C(CBr)c1ccc(OC(=O)c2ccccc2)cc1	67.6% (inactive)
CN(C)CC(C)(CN(C)C)C(=O)/C=C/c1c(Cl)cccc1Cl	-4.65% (active)

Structure (SMILES)	growth
COc1cc(/C=C/c2ccnc3ccccc23)cc(OC)c1OC	43.5% (inactive)
Cc1cc(C)c([I+]c2c(C)cc(C)cc2C)c(C)c1	-29.5% (active)
COc1cc(/C=C/C(=O)CC(=O)/C=C/c2ccc(O)c(OC)c2)ccc1O	5.28% (active)
CN(C)c1ccc(C(=C2C=CC(=[N+](C)C)C=C2)c2ccc(N(C)C)cc2)cc1	-16.6% (active)
COC(=O)c1ccc(=O)c2nc3/c(=C/O)c(O)cc(=O)c3[nH]c12	12.6% (inactive)
CCCCCCCCCCCC[n+]1ccc2ccccc2c1	3.12% (active)
COc1cc([C@@H]2c3cc4c(cc3[C@H](OC3OC5COC(c6ccccc6)OC5C(O)C3O)[C@H]3COC(=O)[C@H]23)OCO4)cc(OC)c1OC (stereo partly specified)	16.2% (inactive)
NC(=Nc1nc(-c2ccccn2)cc2ccccc12)c1ccccn1	0.348% (active)
CN(C)CCN(C)CC(C)(C)C(=O)/C=C/c1ccc(Cl)c(Cl)c1	-0.943% [100 µM] (active)
CCN(CC)c1ccc(/C=C\C(=O)c2ccc(NC(C)=O)cc2)cc1	82.9% (inactive)
Clc1ccccc1C(c1ccccc1)(c1ccccc1)n1ccnc1	21.5% (inactive)
CCCCOS(=O)(=O)c1ccccc1	110% (inactive)
COc1cc(NC(=O)C2=C(C)NC(C)=C(C(=O)Nc3cc(OC)c(Cl)cc3OC)C2c2cccc([N+](=O)[O-])c2)c(OC)cc1Cl	12.3% (inactive)
CCCCCCCCCCCCCCCCCC[S+](C)CC (stereo unspecified)	14.6% (inactive)
CCNc1nnnn1CC	103% (inactive)
C[n+]1ccccc1C[n+]1ccccc1	92.7% (inactive)
NC(=S)N/N=C\c1nccc2c(N)cccc12	8.4% (active)
O=C(O)c1cccc2cccc(-c3c4ccc(=O)c(O)c-4oc4c(O)c(O)ccc34)c12	94.7% (inactive)
